Test results from PubChem BioAssay AID588342 (National Center for Advancing Translational Sciences (NCATS), 2011).
Among all 360,000 compounds or so, about 25,000 (6.9%) were called active. Another 9% or so got no clear call; they are omitted. This excerpt belongs to a sample that is enriched for actives. Unmarked numbers belong to inactive results. The call rests on the fitted dose curve; in most records, active means well fitted inhibition curve with a large enough effect; inconclusive means small, poorly fitted or top-dose-only effect; inactive means flat fitted curve, though single readings scatter.

Each compound was assayed against Luciferin 4-monooxygenase (Photinus pyralis) (UniProt P08659) (assay: qHTS profiling assay for firefly luciferase inhibitor/activator using purifed enzyme and Km concentrations of substrates (counterscreen for miR-21 project)). Settings: purified FLuc, luminescence inhibition; series mostly up to 57.5 µM; activity change, negative = inhibition: at the top concentration.
Chain of Luciferin 4-monooxygenase (Photinus pyralis) (P08659 whole entry, looked up): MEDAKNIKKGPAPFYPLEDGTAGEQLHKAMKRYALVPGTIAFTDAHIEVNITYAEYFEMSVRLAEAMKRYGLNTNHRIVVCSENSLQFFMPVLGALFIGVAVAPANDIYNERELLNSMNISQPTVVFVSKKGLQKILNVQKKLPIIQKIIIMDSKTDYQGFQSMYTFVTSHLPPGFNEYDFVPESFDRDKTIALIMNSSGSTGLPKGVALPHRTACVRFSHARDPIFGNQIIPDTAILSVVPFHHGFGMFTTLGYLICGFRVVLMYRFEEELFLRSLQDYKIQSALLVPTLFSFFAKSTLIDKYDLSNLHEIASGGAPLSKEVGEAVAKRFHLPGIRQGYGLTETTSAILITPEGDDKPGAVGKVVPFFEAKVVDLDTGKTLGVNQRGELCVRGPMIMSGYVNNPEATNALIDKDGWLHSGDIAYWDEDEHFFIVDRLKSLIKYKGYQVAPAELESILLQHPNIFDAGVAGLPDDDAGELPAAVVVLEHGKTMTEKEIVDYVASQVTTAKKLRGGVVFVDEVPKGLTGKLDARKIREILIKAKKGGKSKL
In short: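 Purified P. pyralis luciferase, 10 nM final, with Km-level 10 uM D-luciferin and 10 uM ATP in 50 mM Tris acetate pH 7.5, 10 mM Mg acetate, 0.01% Tween-20, 0.05% BSA; 6-point qHTS titration about 60 µM downward; luminescence read.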
Further: nearly all actives have a fitted effect of over 55% in size.
Potency means the concentration at half of the fitted maximal effect.
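Wherever activity change, negative = inhibition is given: plate controls were vehicle for no effect and reference inhibitor for full effect.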

Point of comparison: `CCOc1ccccc1NC(=O)Cn1c(=O)n(Cc2ccco2)c(=O)c2sc3ccccc3c21`, “activity change, negative = inhibition” value 2.58%. Against it:
- CCOC(=O)c1c(-c2ccc(OC)cc2)oc2ccc(OCc3ccc(C(=O)OC)cc3)cc12 — higher, 3.13%
- COc1ccc(C)cc1NC(=O)CCc1c(C)nn(-c2ccc(N3CCOCC3)nn2)c1C — lower, -14.2%
- Cc1ccc(Cn2c(C)c3cnn(CC(=O)NCc4ccccc4)c(=O)c3c2C)cc1 — lower, -15.1%
- CC(=O)c1c(C)n(S(=O)(=O)c2ccc(Cl)cc2)c2ccc(NS(=O)(=O)c3ccc(Cl)cc3)cc12 — lower, 0.804%
- COc1cc(C(=O)Nc2ncccc2C)ccc1OCC(=O)N1CCOCC1 — higher, 3.05%
- COc1cc(OC)cc(-c2nc3nc(C)c(CCC(=O)Nc4ccccc4)c(C)n3n2)c1 — lower, 1.43%
- COc1ccc(-c2cc3nc(C)c(CCC(=O)NC(C)CCc4ccco4)c(C)n3n2)c(OC)c1 (stereo unspecified) — lower, 1.35%
- CCOc1ccc(OCC)c(NC(=O)CN(c2ccc(C)cc2)S(=O)(=O)c2c(C)n[nH]c2C)c1 — lower, -2.42%
- CCOC(=O)c1c(S(=O)(=O)NCC(=O)Nc2ccc(Cl)c(C(F)(F)F)c2)c(C)n(C)c1C — lower, -14.6%
- C[C@H](NC(=O)c1ccccc1)C(=O)OCC(=O)c1c[nH]c2ccccc12 — lower, -19.2%
- CC1CCN(CC(=O)c2c[nH]c3ccccc23)CC1 — lower, -0.382%
- Cn1c(=O)[nH]c(=O)c2c1nc(CN1CCN(c3ccccc3F)CC1)n2CCc1ccccc1 — lower, 1.71%
- CCOc1cc(CNC(=O)c2sc3ncnc(N(C)C4CCCCC4)c3c2C)ccc1OC — lower, -12.1%
- O=C(CSCc1c(F)cccc1Cl)NCC1CCCO1 (stereo unspecified) — lower, 2.11%
- O=C(Nc1ccccc1C(=O)NCC1CCCO1)c1ccccc1F (stereo unspecified) — lower, -2.21%
- COCCNC(=O)c1cc(-c2cccc(Cl)c2)on1 — lower, -4.38%
- O=C(NCC1CCCO1)c1cc2c([nH]c3ccccc32)c(-c2ccc(F)cc2)n1 (stereo unspecified) — higher, 2.88%
- Cc1onc(-c2ccccc2Cl)c1C(=O)NCCn1ccc2ccccc21 — higher, 11.8%
- Cc1ccccc1CN(c1ccc(C(=O)NCC2CCCO2)cc1)S(C)(=O)=O (stereo unspecified) — lower, -0.433%
- CCC(=O)N1c2ccccc2CC1C(=O)N1CCN(c2cccc(OC)c2)CC1 (stereo unspecified) — lower, 1.83%
- Cc1c(C)n(Cc2ccc(Cl)cc2)c2ccc(C(=O)N3CCN(c4ccccc4F)CC3)cc12 — lower, -5.91%
- CCOc1cc(C(=O)NCCc2csc3nc(-c4ccc(C)cc4)nn23)cc(OCC)c1OCC — higher, 6.07%
- CCCn1c(NCc2ccccc2F)nc2ccccc21 — lower, -15.2%
- Cc1ccc(NC(=O)c2cccc(S(=O)(=O)N3CCCc4ccccc43)c2)nc1 — lower, 0.271%
- Cc1c(C(=O)N2CCCC2)oc2c1-c1nn(CC(=O)NCc3ccc(OC(C)C)cc3)cc1CC2 — lower, -13.6%
- CC1CCCC(C)N1C(=O)COC(=O)COc1ccccc1C#N (stereo unspecified) — lower, 2.51%
- O=C(CC1Oc2ccc(Cl)cc2NC1=O)NCc1ccccc1 (stereo unspecified) — lower, -6.6%
- CCCc1cc(=O)oc2c(C)c(OCC(=O)N3CCC(C(=O)O)CC3)ccc12 — higher, 3.56%
- CCCCc1cc(=O)oc2c(C)c(OCC(=O)N3CCC(C(N)=O)CC3)ccc12 — higher, 6.74%
- COc1ccc(NC2CCCN(C(=O)c3ccncc3)C2)cc1 (stereo unspecified) — lower, 0.516%
- COC(=O)c1ccc(NC(=O)c2cc(S(=O)(=O)N3CCC(C)CC3)cn2C)cc1 — lower, 0.945%
- O=C(NCC(O)c1ccc([N+](=O)[O-])cc1)C1CCCCC1 (stereo unspecified) — lower, -1.1%
- c1ccc2c(c1)OCCOCCOCCO2 — lower, 0.575%
- Cc1ccc(CCNC(=O)C2CCN(c3nnc(-n4cccc4CNc4ccc(C)cc4)s3)CC2)cc1 — lower, -8.47%
- O=C(CNc1ccccc1N1CCCC1=O)Nc1cc(Cl)ccc1-n1cncn1 — higher, 4.94%
- O=S(=O)(c1ccc(Br)cc1)c1nnn2c1nc(NC1CCCCCC1)c1sccc12 — lower, -3.5%
- CCOc1ccccc1N(CC)C(=O)Nc1cn(C)c(=O)c2ccccc12 — lower, -0.457%
- COc1ccc(C2Sc3ccccc3NC3=C2C(=O)c2ccccc23)c(OC)c1OC (stereo unspecified) — lower, -0.461%
- COc1cc(C2C(C(=O)c3sc(C)nc3C)=C(O)C(=O)N2CCN(C)C)cc(OC)c1OC (stereo unspecified) — lower, -2.01%
- COc1ccc(-c2cc(-c3ccc(F)cc3)nc3c2COc2ccccc2-3)cc1 — lower, 2.55%
- COc1ccc(-c2cc(-c3ccccc3)nc3c2COc2ccc(Cl)cc2-3)cc1 — lower, -0.771%
- Cc1ccc(C2CCN(C(=O)c3cnn(-c4ccccc4Cl)c3C3CCN(C(=O)OC(C)(C)C)CC3)C2)cc1 (stereo unspecified) — lower, 0.553%
- O=C(CSc1nc(=O)n(Cc2cccnc2)c2c1CCC2)Nc1ccc(F)cc1F — lower, -2.48%
- CN(C)S(=O)(=O)c1ccc(C(=O)N(Cc2cccnc2)c2nc3c(F)cc(F)cc3s2)cc1 — lower, -2.45%
- S=C(NCc1cccnc1)Nc1ccc(Cl)cc1Cl — lower, -0.282%
- O=C(Nc1c(Cl)cccc1Cl)C1CCC1 — lower, 2.13%
- CN(C(=O)CCn1c(=S)oc2ccccc21)C1CCCCC1 — lower, -8.28%
- Cc1ccc(S(=O)(=O)N(C)CC(=O)NCC(c2ccc(F)cc2)N2CCOCC2)cc1 (stereo unspecified) — higher, 6.77%
- CCOc1ccc(N2C(=O)CC(N(CCc3ccc(OC)c(OC)c3)C(=S)Nc3ccccc3)C2=O)cc1 (stereo unspecified) — lower, 0.272%
- CC1(C)O[C@@H]2[C@H](O1)[C@@H](COS(=O)(=O)O)O[C@H]2n1cnc2c(=O)[nH]cnc21 — lower, -0.661%
- COC1=C(N2CCOCC2)C(=O)c2ccccc2C1=O — lower, -3.41%
- Cc1ccc(C)c(CSc2nc(-c3ccco3)nc3c2c(=O)n(C)c(=O)n3C)c1 — lower, 0.834%
- CCOC(=O)c1c(N)nn(C(=O)c2ccccc2)c1-c1ccccc1 — lower, 0.583%
- CCOC(=O)c1cc2c(=O)n3ccccc3nc2n(CC2CCCO2)c1=NC(=O)c1ccccc1F (stereo unspecified) — lower, -1.04%
- Cc1ccc(/C(N)=N/OC(=O)COc2ccc(Cl)c(C)c2)cc1 — lower, 1.16%
- Cc1cccc(C(=O)c2cccc(C)c2)c1 — lower, -15.9%
- C/C(=N\OC(=O)c1ccccc1)c1c(C)nc2cc(C)ccn12 — lower, -9.53%
- Cc1ccc(OC(=O)CCC(=O)Nc2ccc(Br)cc2)cc1 — higher, 5.41%
- CCc1ccc(NC(=O)CSc2nc3c([nH]c4ccccc43)c(=O)n2-c2cccc(OC)c2)cc1 — lower, -3.31%
- Cc1ccsc1/C=N/Nc1ccc(Cl)nn1 — lower, -19.8%
- Clc1ccc(N/N=C/c2cccs2)nn1 — lower, -5.8%
- Cn1c(=O)c2c(nc(NCCc3ccccc3)n2Cc2ccccc2Br)n(C)c1=O — lower, -7.21%
- CCOC(=O)/C=c1\s/c(=C\c2ccc(C#N)cc2)c(=O)n1CC(=O)Nc1cccc(C)c1C — lower, 2.08%
- O=C(CCc1cn(Cc2ccc(F)cc2)c2ccccc12)NC1CCCCC1 — lower, -1.23%
- COc1ccc(CCN=C2SCC(=O)N2Cc2ccccc2)cc1OC — lower, 1.96%
- Cc1ccc(-c2nn(CCC(=O)Nc3ccc(Cl)c(Cl)c3)c(=O)c3ccccc23)cc1 — lower, -11.4%
- CC(C)c1nc2oc3c(N4CCN(C)CC4)ncnc3c2c2c1CCC2 — lower, 2.2%
- FC(F)(F)c1cccc(NC(=S)Nc2cccc(Cl)c2)c1 — lower, 1.4%
- Cc1cccc(NC(=S)Nc2ccc(Cl)c(Cl)c2)c1 — lower, -9.32%
- O=C(O)c1ccccc1NC(=O)c1ccccc1-c1ccccc1C(=O)O — lower, -3.24%
- COC(=O)c1ccccc1NC(=S)NC(=O)c1ccccc1F — lower, -17.6%
- Cc1ccc(NC(=O)CN(C)C(=O)COC(=O)c2nccnc2N)cc1 — higher, 3.32%
- COC(=O)c1cc(NC(=O)c2sc3ccccc3c2Cl)cc(C(=O)OC)c1 — higher, 5.83%
- Cc1cc(C)cc(NC(=O)C(OC(=O)c2ccc(O)cc2)c2ccccc2)c1 (stereo unspecified) — lower, -0.427%
- CC(C)CN(C(=O)CSc1nncn1C)C1CCS(=O)(=O)C1 (stereo unspecified) — lower, 0.606%
- Cc1cccc(NC(=O)N2CCN(C)c3ncccc32)c1C — lower, -3.65%
- O=C(Nc1ccon1)c1cccc(Cl)c1 — higher, 3.05%
- CCCC(=O)Nc1ccc(NC(=O)c2sc3ccccc3c2Cl)cc1 — lower, -7.06%

With `COc1ccccc1-c1cc2nc(C)c(CCC(=O)O)c(C)n2n1` the Potency was 15.1 µM (active).
In the case of `O=C(OCC(=O)c1c[nH]c2ccccc12)c1cccc(O)c1`, the Potency is reported as 9.53 µM (active).
With `O=C(NCC1CCCO1)c1ccccc1-c1nc(-c2ccccc2Cl)no1` (stereo unspecified) the Potency was 12 µM (active).
`COCCNC(=O)c1ccccc1-c1nc(-c2ccccc2Cl)no1` was tested, and the Potency was 12 µM (active).
With `Cc1ccc(-c2noc(-c3ccccc3C(=O)NCC3CCCO3)n2)cc1` (stereo unspecified) the Potency was 4.78 µM (active).
With `Cc1c(C)c2ccc(OCC(=O)N3CCC(C(=O)O)CC3)c(C)c2oc1=O` the Potency was 23.9 µM (active).
In the case of `COc1ccc2sc(-c3ccc(N(C)C)cc3)c(C#CCO)c2c1`, the Potency is reported as 8.49 µM (active).
With `NS(=O)(=O)c1ccc(-c2ccc(/C=C3\SC(=O)NC3=O)o2)cc1` the Potency was 13.5 µM (active).
For `COc1ccc(C2=Nc3cc(C)ccc3OC2)cc1`, the Potency was 0.379 µM (active).
`C#C[C@]1(O)CC[C@H]2[C@@H]3CCC4=CC(=O)CC[C@@H]4[C@H]3CC[C@@]21CC` was tested, and the Potency was “inactive”.
For `O=C(NC(=S)Nc1ccc(Cl)cc1Cl)C1CC1`, the Potency was 21.3 µM (active).
For `CC(=O)N(C1=C(Cl)C(=O)c2ccccc2C1=O)c1ccc(C(=O)O)cc1`, the Potency was 1.69 µM (active).
`Cc1nn(C(=O)c2ccoc2C)c(N)c1-c1ccccc1` was tested, and the Potency was 10.7 µM (active).
In the case of `Cc1cccc(/C(N)=N/OC(=O)c2ccccc2Cl)c1`, the Potency is reported as 0.757 µM (active).
In the case of `C/C(=N/OC(=O)c1ccc(Br)cc1)c1ccc(C)cc1`, the Potency is reported as 6.75 µM (active).
In the case of `Oc1cccc(/C=N/Nc2ccc(Cl)nn2)c1O`, the Potency is reported as 8.49 µM (active).
`CN(c1ccccc1)c1ccc(/C=c2\s/c(=C(/C#N)C(=O)C(C)(C)C)n(Cc3ccco3)c2=O)cc1` was tested, and the Potency was 15.1 µM (active).
In the case of `Cc1csc(NC(=S)Nc2cccc(Cl)c2)n1`, the Potency is reported as 4.78 µM (active).
In the case of `O=C(NC(=S)Nc1ccccc1C(=O)O)c1ccc(-c2ccc(Br)cc2)o1`, the Potency is reported as 26.9 µM (active).
`COc1ccc(N=C(C)c2sc3ccccc3c2O)cc1` was tested, and the Potency was 0.601 µM (active).
With `O=C(Nc1ccon1)c1sc2ccccc2c1Cl` the Potency was 7.57 µM (active).

Work on `Cc1occc1C(=O)Nc1nnc(-c2ccncc2)s1` yielded an activity change, negative = inhibition of -0.684% [at 2.3 µM].
